PubChem BioAssay (NCATS)
Values joined by “and” are separate entries in the source; they are usually repeats but may differ in a detail not shown here. Equal entries are not always repeated. Results filed as inconclusive are left out. Active and inactive are the calls of the source. Unless noted, the call rests on the fitted dose curve; in most records, active means well fitted curve in the direction sought with a large enough effect; inconclusive means small, poorly fitted or top-dose-only effect, or another doubt; inactive means no such curve, though single readings can be large; an effect the other way counts as inactive or inconclusive.

Legend:
[1] = Cellular Toxicity (caspase-3) NIH 3T3 (AID 666);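 further: caspase signal read after 16 h compound exposure; 0% = DMSO basal and 100% = 100 µM tamoxifen stimulation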
Outline: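 Mouse NIH 3T3 fibroblasts (1000/well) treated 16 h at 37 C; caspase-3/7 activity measured by Caspase-Glo 3/7 luminescence after 20 min. Normalized to DMSO and 100 uM tamoxifen; AC50 from Hill fits.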

[2] = Cell Viability - LYMP2-026 (AID 989); further: on the % scale 0 is the no-effect control and ±100 the full control effect; nearly all actives have a fitted effect of over 50% in size
Outline: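 Human lymphoblastoid LYMP2-026 cells, 2500/well, exposed to compound 24 h at 37 C in complete medium. Viability as intracellular ATP by CellTiter-Glo luminescence; AC50 from Hill fits of qHTS concentration-response.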

[3] = biological target: Estrogen receptor (Homo sapiens) (UniProt P03372); assay: qHTS assay for small molecule antagonists of estrogen receptor alpha signaling (AID 588513; active means well fitted curve in the direction sought with a large enough effect in the signal ratio, with a control signal flat, not every such curve was filed as active; the % refers to the signal ratio; further: on the % scale 0 is the no-effect control and ±100 the full control effect)
Chain of Estrogen receptor (Homo sapiens) (P03372 whole entry, looked up): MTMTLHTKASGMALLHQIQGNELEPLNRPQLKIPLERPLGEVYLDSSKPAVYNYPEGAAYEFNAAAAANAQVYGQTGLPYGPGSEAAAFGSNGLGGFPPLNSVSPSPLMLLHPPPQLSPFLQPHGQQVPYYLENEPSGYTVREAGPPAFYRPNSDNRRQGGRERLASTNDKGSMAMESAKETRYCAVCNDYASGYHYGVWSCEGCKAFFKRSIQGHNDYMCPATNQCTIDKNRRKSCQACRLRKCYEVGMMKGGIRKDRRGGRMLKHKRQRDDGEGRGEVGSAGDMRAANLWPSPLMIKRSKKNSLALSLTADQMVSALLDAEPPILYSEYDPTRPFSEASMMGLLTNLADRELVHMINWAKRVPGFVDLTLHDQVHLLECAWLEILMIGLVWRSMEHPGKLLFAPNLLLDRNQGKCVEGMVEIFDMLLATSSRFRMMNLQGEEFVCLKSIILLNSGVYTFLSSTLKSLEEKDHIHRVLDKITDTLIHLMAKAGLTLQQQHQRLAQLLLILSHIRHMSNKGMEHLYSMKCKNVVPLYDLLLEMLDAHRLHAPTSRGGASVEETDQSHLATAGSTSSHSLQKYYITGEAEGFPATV
Outline: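 Antagonist mode: inhibition of 0.5 nM 17-beta-estradiol-driven beta-lactamase reporter in HEK 293 ER-alpha-UAS-bla cells, 18 h at 37C, CCF4 readout after 2 h at RT. Normalised to estradiol and DMSO; titration fitted to Hill.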

[4] = biological target: Glucocorticoid receptor (Homo sapiens) (UniProt P04150); assay: qHTS assay for small molecule agonists of glucocorticoid receptor signaling (AID 588532; active means well fitted curve in the direction sought with a large enough effect in the signal ratio, with a control signal flat; the % refers to the signal ratio;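 further: 100% = dexamethasone at 0.1 µM and 0% = DMSO only wells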); details: HeLa MMTV-bla, beta-lactamase ratio, agonist, 18 h; active compounds read high; percent of dexamethasone control, DMSO zero
Chain of Glucocorticoid receptor (Homo sapiens) (P04150 whole entry, looked up): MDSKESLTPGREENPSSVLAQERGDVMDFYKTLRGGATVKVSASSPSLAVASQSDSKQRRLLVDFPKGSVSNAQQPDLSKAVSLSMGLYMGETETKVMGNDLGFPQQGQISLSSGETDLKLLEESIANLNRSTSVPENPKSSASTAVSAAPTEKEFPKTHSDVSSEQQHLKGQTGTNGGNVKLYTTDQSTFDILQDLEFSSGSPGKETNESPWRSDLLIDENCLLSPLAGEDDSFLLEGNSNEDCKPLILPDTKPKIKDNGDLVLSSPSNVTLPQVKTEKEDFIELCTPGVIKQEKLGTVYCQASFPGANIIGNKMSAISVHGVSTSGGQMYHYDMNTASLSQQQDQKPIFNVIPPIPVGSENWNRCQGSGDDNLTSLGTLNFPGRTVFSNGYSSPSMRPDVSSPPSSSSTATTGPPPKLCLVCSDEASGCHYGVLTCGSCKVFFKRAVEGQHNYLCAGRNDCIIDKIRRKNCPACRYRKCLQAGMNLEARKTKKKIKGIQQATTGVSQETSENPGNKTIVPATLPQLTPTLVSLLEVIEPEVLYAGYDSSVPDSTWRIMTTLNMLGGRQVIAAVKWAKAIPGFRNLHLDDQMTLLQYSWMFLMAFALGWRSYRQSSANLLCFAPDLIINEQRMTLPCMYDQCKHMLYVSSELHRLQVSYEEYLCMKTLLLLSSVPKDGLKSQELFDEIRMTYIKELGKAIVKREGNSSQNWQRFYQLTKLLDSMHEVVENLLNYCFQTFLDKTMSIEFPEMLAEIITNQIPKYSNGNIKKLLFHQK
Outline: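 MMTV-bla HeLa, beta-lactamase reporter; medium with 1% charcoal/dextran-stripped FBS; cpds up to 92 uM, 18 h, 37 C; CCF4 readout 460/530 nm; Hill fit → EC50, efficacy vs 0.1 uM dexamethasone = 100%.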

[5] = biological target: Vitamin D3 receptor (Homo sapiens) (UniProt P11473); assay: qHTS assay for small molecule agonists of vitamin D receptor signaling (AID 588543; calls by dose curve; further: potency means the concentration at half of the fitted maximal effect;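 on activation: 0% = DMSO basal and 100% = reference agonist control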)
Chain of Vitamin D3 receptor (Homo sapiens) (P11473 whole entry, looked up): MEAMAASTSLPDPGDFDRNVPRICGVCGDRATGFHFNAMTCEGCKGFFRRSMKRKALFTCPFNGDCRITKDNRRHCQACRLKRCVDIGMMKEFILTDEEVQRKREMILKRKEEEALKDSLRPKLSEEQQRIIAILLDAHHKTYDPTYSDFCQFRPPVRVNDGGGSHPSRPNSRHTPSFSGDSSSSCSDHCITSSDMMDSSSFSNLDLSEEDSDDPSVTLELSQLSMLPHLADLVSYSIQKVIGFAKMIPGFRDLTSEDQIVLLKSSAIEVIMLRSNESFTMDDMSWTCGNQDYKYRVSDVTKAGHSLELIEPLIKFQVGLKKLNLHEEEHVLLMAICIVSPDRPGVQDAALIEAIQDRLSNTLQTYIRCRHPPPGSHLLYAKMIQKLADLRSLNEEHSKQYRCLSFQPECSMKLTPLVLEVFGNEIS
Outline: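 Agonist-mode beta-lactamase reporter: HEK293T VDR-UAS-bla cells in charcoal-stripped 2% FBS, compound series 16 h 37 C, CCF4 2 h RT. EC50 from Hill fit, scaled against DMSO and 50 nM calcitriol control.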

[6] = biological target: Voltage-gated inwardly rectifying potassium channel KCNH2 (Homo sapiens) (UniProt Q12809); assay: qHTS Assay for Small Molecule Inhibitors of the Human hERG Channel Activity (AID 588834);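 further: lower thallium flux fluorescence means stronger hERG block; nearly all actives have a fitted effect of over 50% in size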; further: potency means the concentration at half of the fitted maximal effect
Chain of Voltage-gated inwardly rectifying potassium channel KCNH2 (Homo sapiens) (Q12809 whole entry, looked up): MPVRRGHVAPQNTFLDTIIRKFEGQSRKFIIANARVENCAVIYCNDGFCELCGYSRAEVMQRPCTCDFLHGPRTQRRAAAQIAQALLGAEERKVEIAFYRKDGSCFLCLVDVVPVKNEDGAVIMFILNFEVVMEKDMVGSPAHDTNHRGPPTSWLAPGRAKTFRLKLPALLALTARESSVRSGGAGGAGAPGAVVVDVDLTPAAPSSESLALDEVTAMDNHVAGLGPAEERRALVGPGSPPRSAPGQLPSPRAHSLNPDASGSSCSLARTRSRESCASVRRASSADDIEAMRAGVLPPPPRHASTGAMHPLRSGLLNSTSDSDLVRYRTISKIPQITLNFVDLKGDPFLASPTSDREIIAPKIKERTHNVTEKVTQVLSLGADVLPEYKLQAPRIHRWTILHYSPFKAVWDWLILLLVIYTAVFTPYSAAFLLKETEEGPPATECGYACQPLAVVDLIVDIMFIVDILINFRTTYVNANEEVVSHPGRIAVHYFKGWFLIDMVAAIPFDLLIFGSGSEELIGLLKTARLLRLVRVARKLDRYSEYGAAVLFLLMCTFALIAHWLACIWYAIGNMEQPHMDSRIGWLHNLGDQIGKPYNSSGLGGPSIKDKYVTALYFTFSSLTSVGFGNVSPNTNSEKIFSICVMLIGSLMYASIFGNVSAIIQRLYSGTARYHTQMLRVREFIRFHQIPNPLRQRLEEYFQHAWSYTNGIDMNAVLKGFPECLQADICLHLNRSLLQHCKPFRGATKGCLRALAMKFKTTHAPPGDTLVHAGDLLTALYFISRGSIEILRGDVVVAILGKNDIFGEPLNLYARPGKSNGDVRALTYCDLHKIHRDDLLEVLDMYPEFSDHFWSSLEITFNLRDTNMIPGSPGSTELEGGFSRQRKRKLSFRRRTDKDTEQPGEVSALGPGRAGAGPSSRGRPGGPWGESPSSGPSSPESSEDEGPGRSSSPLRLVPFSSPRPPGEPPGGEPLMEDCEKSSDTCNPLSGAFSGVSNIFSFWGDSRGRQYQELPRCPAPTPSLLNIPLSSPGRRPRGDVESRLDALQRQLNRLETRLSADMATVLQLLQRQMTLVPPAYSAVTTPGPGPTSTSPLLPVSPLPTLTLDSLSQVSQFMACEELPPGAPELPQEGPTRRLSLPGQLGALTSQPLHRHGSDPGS
Outline: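 Kinetic FDSS fluorescence; U2OS + hERG BacMam (~100 virus particles/cell); FluxOR Tl+ flux; ~10 min cpd; AC50 (Hill).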

[7] = biological target: Nuclear receptor ROR-gamma (Homo sapiens) (UniProt P51449); assay: qHTS assay for small molecule antagonists of the retinoid-related orphan receptor gamma (ROR-gamma) signaling pathway (AID 651802); further: nearly all actives have a fitted effect of over 60% in size; further: potency means the concentration at half of the fitted maximal effect
Chain of Nuclear receptor ROR-gamma (Homo sapiens) (P51449 whole entry, looked up): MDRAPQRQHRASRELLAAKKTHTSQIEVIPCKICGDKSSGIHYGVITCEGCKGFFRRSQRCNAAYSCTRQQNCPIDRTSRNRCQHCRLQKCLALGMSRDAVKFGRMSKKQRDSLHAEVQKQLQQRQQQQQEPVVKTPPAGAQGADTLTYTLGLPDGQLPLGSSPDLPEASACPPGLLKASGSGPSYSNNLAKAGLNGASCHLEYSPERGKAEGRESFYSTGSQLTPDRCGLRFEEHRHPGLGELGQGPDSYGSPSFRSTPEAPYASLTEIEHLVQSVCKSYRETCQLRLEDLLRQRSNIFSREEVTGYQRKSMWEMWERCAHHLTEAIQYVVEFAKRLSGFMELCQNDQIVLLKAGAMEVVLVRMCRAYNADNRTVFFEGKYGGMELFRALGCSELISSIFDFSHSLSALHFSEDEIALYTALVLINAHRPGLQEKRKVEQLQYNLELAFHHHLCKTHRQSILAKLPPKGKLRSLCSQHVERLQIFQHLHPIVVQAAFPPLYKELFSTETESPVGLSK
Outline: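 CHO cells with TET-inducible ROR-gamma and RORE-luciferase reporter, dosed then doxycycline-induced. After 16 h at 37C, One-Glo luminescence read; decreased signal indicates antagonism.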

[8] = qHTS assay for small molecule antagonists of the retinoid-related orphan receptor gamma (ROR-gamma) signaling pathway - cell viability counter screen (AID 720652; active means well fitted curve in the direction sought with a large enough effect in the repeat runs; an effect the other way counts as inactive or inconclusive;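 further: series mostly up to about 92 µM; compound exposure lasted 16 hr before ATP read; on the % scale 0 is the no-effect control and ±100 the full control effect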)
Outline: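 CHO cells carrying TET-inducible ROR and RORE-luciferase reporter, plated 5 hr, then dosed with compound plus doxycycline. After 16 hr at 37 C, viability read as intracellular ATP by CellTiter-Glo luminescence.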

[9] = qHTS assay for small molecule activators of the human pregnane X receptor (PXR) signaling pathway (AID 720659; call rule not given here; further: 0% is about no effect)
[10] = Cell Viability - HUV-EC-C (AID 542); further: on the % scale 0 is the no-effect control and ±100 the full control effect; nearly all actives have a fitted effect of over 35% in size
Outline: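 HUV-EC-C human vascular endothelial cells, 1000/well, exposed to compound for 40 hr at 37 °C in complete medium. Intracellular ATP was read by CellTiter-Glo luminescence. AC50 came from Hill-equation fits of concentration-response data.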

[11] = biological target: Cytochrome P450 3A4 (Homo sapiens) (UniProt P08684); assay: qHTS Assay for Inhibitors and Substrates of Cytochrome P450 3A4 (AID 884); further: nearly all actives have a fitted effect of over 50% in size; further: potency means the concentration at half of the fitted maximal effect
Chain of Cytochrome P450 3A4 (Homo sapiens) (P08684 whole entry, looked up): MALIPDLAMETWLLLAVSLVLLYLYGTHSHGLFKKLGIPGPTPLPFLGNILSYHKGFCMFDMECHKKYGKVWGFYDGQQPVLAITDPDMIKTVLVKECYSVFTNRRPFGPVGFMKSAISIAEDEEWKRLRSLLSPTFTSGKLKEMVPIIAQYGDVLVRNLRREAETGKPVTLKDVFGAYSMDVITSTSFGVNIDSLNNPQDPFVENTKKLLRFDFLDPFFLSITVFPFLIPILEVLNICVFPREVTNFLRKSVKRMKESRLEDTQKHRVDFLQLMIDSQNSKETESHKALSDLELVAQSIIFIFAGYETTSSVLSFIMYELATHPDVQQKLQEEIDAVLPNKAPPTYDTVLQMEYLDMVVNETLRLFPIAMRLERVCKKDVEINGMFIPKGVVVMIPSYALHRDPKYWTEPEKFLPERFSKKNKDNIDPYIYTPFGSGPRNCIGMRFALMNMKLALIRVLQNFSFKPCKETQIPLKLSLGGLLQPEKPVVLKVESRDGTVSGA
Outline: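 20 nM human CYP3A4 with 25 uM Luciferin-PPXE (at KM) in 200 mM KPO4, preincubated 10 min with compound; NADPH regeneration started a 60 min RT reaction. Luciferin detected by luminescence, normalized to 57 uM ketoconazole as full inhibition.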

[12] = MultiTox-Fluor Cytotoxicity Assay - LYMP1-003 - Dead Cells (AID 961); further: nearly all actives have a fitted effect of over 70% in size; further: potency means the concentration at half of the fitted maximal effect
Outline: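 LYMP1-003 lymphoblastoid, 2500 cells/well, 5 hr settle then 16 hr cpd at 37 C; MultiTox-Fluor reagent 60 min RT; Ex/Em 485/520 dead-cell signal; norm. DMSO = 0%, 15 uM tetraoctylammonium bromide = 100%; Hill AC50.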

[13] = Cell Viability - LYMP1-002 - Assay at 24 hr (AID 993); further: potency means the concentration at half of the fitted maximal effect
Outline: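 Human lymphoblastoid LYMP1-002 cells (2500/well) treated 24 h at 37 °C; viability as intracellular ATP by CellTiter-Glo luminescence. Tetraoctylammonium bromide as positive control; AC50 from Hill-equation fits of qHTS concentration-response.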

[14] = biological target: Estrogen receptor (Homo sapiens) (UniProt P03372); assay: qHTS assay for small molecule agonists of estrogen receptor alpha signaling (AID 588514; calls by dose curve;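 further: 0% = vehicle only and 100% = reference agonist; nearly all actives have a fitted effect of over 70% in size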)
Outline: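 ER-alpha-UAS-bla GripTite HEK293 cells, 5000/well in 2% charcoal/dextran-stripped FBS medium, treated with compound titrations 18 h at 37 C. CCF4 beta-lactamase read by fluorescence after 2 h RT; normalised to 20 nM 17-beta-estradiol (100%) and DMSO (0%), Hill fit for EC50 and efficacy.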

[15] = biological target: Glucocorticoid receptor (Homo sapiens) (UniProt P04150); assay: qHTS assay for small molecule antagonists of glucocorticoid receptor signaling (AID 588533; active means well fitted inhibition curve with a large enough effect in the signal ratio, with a control signal flat, not every such curve was filed as active; the % refers to the signal ratio;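 further: cells stimulated with 2 nM dexamethasone as agonist; on the % scale 0 is the no-effect control and ±100 the full control effect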)
Outline: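 Antagonist-mode qHTS: compound titrations added to GRE-bla HeLa cells, then dexamethasone 2 nM final; 18 h, 37 C. CCF4 FRET fluorescence normalized to dexamethasone and DMSO; IC50 from Hill fit.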

[16] = biological target: Peroxisome proliferator-activated receptor gamma (Homo sapiens) (UniProt P37231); assay: qHTS assay for small molecule agonists of peroxisome proliferator-activated receptor gamma signaling (AID 588536; active means well fitted curve in the direction sought with a large enough effect in the signal ratio, with a control signal flat, not every such curve was filed as active; the % refers to the signal ratio;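 further: 0% = DMSO basal wells and 100% = rosiglitazone at 2 µM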)
Chain of Peroxisome proliferator-activated receptor gamma (Homo sapiens) (P37231 whole entry, looked up): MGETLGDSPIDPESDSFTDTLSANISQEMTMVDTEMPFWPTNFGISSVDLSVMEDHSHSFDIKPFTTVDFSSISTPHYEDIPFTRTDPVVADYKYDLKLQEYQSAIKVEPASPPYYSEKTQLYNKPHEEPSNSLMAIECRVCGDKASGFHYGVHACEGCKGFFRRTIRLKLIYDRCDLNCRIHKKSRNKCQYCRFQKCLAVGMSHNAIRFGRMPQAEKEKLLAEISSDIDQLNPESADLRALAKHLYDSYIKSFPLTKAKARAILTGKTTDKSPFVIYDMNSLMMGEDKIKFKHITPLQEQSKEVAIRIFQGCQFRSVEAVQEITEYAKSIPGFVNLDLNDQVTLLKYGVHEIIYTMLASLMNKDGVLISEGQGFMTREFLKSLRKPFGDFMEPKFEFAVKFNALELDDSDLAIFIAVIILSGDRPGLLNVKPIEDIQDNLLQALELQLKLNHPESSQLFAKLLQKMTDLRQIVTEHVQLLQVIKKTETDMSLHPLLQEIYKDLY
Outline: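 Test agents, titrated, stimulated HEK293 UAS-bla cells overnight (16 h, 37 C). Substrate CCF4 was then added for two hours at room temperature before fluorescence reading.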

[17] = qHTS assay for small molecule agonists of the antioxidant response element (ARE) signaling pathway (AID 651741; active means well fitted activation curve with a large enough effect in the signal ratio; the % refers to the signal ratio; further: potency means the concentration at half of the fitted maximal effect; on activation: % of control where 0% means no effect)
Outline: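 Compounds in DMSO are pinned onto HepG2 ARE-bla cells (2,000/well) that were preincubated 5 h; plates stay 16 h at 37 C, then beta-lactamase activity is detected with LiveBLAzer B/G substrate by fluorescence.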

[18] = qHTS assay for small molecule activators of the nuclear factor-kappa B (NF-kB) signaling pathway (AID 651749; active means well fitted activation curve with a large enough effect in the signal ratio; the % refers to the signal ratio; further: series mostly up to about 77 µM; % of control where 0% means no effect); details: NF-kB-bla ME-180 cells, beta-lactamase FRET ratio, 16 h; active compounds read high
Outline: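 Screening used 2,000 ME-180 reporter cells per well exposed to pinned compound (23 nL) or DMSO; after 16 hr at 37C, beta-lactamase expression under NF-kB control was assessed through FRET.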

[19] = biological target: Tumor necrosis factor (Homo sapiens) (UniProt P01375); assay: qHTS assay to identify small molecules that stimulate Tumor Necrosis Factor-alpha (TNF-alpha) secretion (AID 651757; active means well fitted curve in the direction sought with a large enough effect in the signal ratio; the % refers to the signal ratio; further: 0% is about no effect)
Outline: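 THP-1 cells (3000/well) exposed to compounds 17 hrs at 37 C. Secreted TNF-alpha detected by HTRF with cryptate- and XL665-labeled anti-TNF-alpha antibodies after 3 hr at room temperature.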

[20] = biological target: Peroxisome proliferator-activated receptor delta (Homo sapiens) (UniProt Q03181); assay: qHTS assay for small molecule antagonists of peroxisome proliferator-activated receptor delta signaling (AID 588535; active means well fitted inhibition curve with a large enough effect in the signal ratio, with a control signal flat, not every such curve was filed as active; the % refers to the signal ratio)
Chain of Peroxisome proliferator-activated receptor delta (Homo sapiens) (Q03181 whole entry, looked up): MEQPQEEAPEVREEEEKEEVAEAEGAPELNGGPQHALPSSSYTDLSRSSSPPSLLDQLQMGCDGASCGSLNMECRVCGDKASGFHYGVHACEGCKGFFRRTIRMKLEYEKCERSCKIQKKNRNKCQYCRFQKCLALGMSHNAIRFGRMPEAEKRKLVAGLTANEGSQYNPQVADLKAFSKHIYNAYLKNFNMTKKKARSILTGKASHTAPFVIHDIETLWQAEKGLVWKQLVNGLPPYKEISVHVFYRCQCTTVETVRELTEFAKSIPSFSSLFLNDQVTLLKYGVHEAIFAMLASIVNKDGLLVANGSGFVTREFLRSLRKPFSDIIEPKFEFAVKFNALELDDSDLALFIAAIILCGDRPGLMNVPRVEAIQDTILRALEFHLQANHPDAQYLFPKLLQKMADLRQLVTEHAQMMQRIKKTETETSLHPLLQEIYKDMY
Outline: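 Reporter: UAS-bla under PPAR-delta response element, HEK293T host. Medium: 2% charcoal/dextran FBS. Dosing: titration, 18 hrs, 37 C. Detection: CCF4, 2 hrs RT, 405 ex/460 and 530 em.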

Nc1ccc(-c2ccc(N)c(O)c2)cc1O
inactive: outcome [1] | Potency [2] | outcome [3] | activation [4] 0.0418% | Potency [5] | Potency [6] | Potency [7] | Potency [8] | outcome [9]

O=c1[nH]ncc2ccccc12
inactive: Potency [10] | outcome [1] | Potency [11] | Potency [12] | Potency [2] | Potency [13] | outcome [3] | Potency [14] | activation [4] -0.672% | Potency [15] | outcome [16] | Potency [5] | Potency [6] | Potency [17] | activation [18] 0.114% | Potency [19] | Potency [7] | Potency [8] | outcome [9]

Oc1ccc(O)c2c(O)cccc12
active: Potency [17] 42.2 µM | Potency [7] 66.8 µM
inactive: Potency [10] | Potency [11] | Potency [12] | Potency [13] | outcome [3] | Potency [14] | activation [4] -3.75% | Potency [5] | Potency [6] | outcome [9]

O=C(OCc1ccccc1)c1ccccc1O
inactive: outcome [1] | Potency [11] | Potency [12] | Potency [2] | Potency [13] | outcome [3] | Potency [14] | activation [4] -2.46% and -9.77% | Potency [15] | outcome [20] | Potency [5] | activation [18] -0.301% and -2.68% | Potency [19] | Potency [7] | Potency [8] | outcome [9]
active: Potency [6] 39.8 µM

CCN(CC)c1ccc2c(C)cc(=O)oc2c1
active: Potency [5] 44.7 µM | Potency [17] 37.6 µM
inactive: Potency [10] | outcome [1] | Potency [12] | Potency [2] | Potency [13] | outcome [3] | Potency [6] | Potency [7] | Potency [8]

COc1ccc([N+](=O)[O-])cc1N
active: Potency [17] 30.6 µM
inactive: outcome [1] | Potency [12] | outcome [3] | Potency [14] | activation [4] 2.11% and 1.38% | Potency [15] | outcome [20] | outcome [16] | Potency [5] | Potency [6] | activation [18] 2.19% and -0.307% | Potency [7] | Potency [8] | outcome [9]

C[Si](C)(C)Cl
inactive: Potency [10] | Potency [11] | Potency [2] | Potency [13] | outcome [3] | Potency [14] | activation [4] 10.5% | Potency [15] | Potency [6] | activation [18] 1.18% | Potency [19] | Potency [7] | Potency [8] | outcome [9]

CCCC(=O)OC(=O)CCC
inactive: Potency [11] | Potency [2] | Potency [13] | outcome [20] | outcome [16] | Potency [6] | Potency [17] | activation [18] 0.205% and -0.934% | Potency [19] | Potency [7] | Potency [8] | outcome [9]

c1c[nH]cn1
inactive: Potency [10] | outcome [1] | Potency [11] | Potency [12] | Potency [2] | Potency [13] | outcome [3] | Potency [14] | activation [4] -7.19% | Potency [15] | outcome [20] | outcome [16] | Potency [5] | Potency [6] | Potency [17] | activation [18] 0.0227% | Potency [19] | Potency [8] | outcome [9]

NC(=O)c1ccc([N+](=O)[O-])cc1
inactive: Potency [10] | Potency [12] | activation [4] 1.08% | Potency [15] | outcome [20] | outcome [16] | Potency [5] | Potency [6] | Potency [17] | activation [18] -0.545% | Potency [19] | Potency [7] | Potency [8] | outcome [9]

CCc1ccc(C(c2ccc(CC)cc2)C(Cl)Cl)cc1
inactive: Potency [11] | Potency [2] | outcome [3] | Potency [14] | activation [4] 1.14% | Potency [15] | Potency [5] | Potency [19]
active: Potency [17] 66.8 µM

CCCCNCC
inactive: outcome [1] | Potency [11] | Potency [2] | outcome [3] | Potency [14] | activation [4] -12.1% | Potency [15] | outcome [20] | outcome [16] | Potency [17] | Potency [19] | Potency [7] | Potency [8] | outcome [9]

CN(C)c1ccc(Cc2ccc(N(C)C)cc2)cc1
inactive: outcome [1] | Potency [13] | activation [4] 7.64% and -3.57% | Potency [15] | outcome [20] | outcome [16] | Potency [5] | activation [18] -0.0867% and 0.169% | Potency [8]

Nc1ccc(N=Nc2ccccc2)c(N)c1
inactive: Potency [2] | outcome [3] | Potency [14] | activation [4] -4.54% | Potency [15] | outcome [16] | activation [18] -1.7% | Potency [7] | Potency [8]
active: Potency [11] 12.6 µM | Potency [17] 42.2 µM

Brc1ccc(-c2ccccc2)cc1
inactive: Potency [11] | Potency [12] | Potency [2] | activation [4] -2.59% | Potency [15] | Potency [5] | Potency [17] | activation [18] 2.79% | Potency [19] | Potency [7] | Potency [8] | outcome [9]

Cc1c(N)cccc1Cl
inactive: Potency [10] | outcome [1] | Potency [11] | Potency [2] | Potency [13] | outcome [3] | Potency [14] | activation [4] -4.07% | Potency [15] | outcome [20] | outcome [16] | Potency [5] | Potency [6] | Potency [17] | activation [18] 0.113% | Potency [19] | Potency [7] | Potency [8] | outcome [9]

C/C(Cl)=C/CCl
inactive: outcome [1] | Potency [11] | Potency [2] | outcome [3] | Potency [14] | outcome [20] | outcome [16] | Potency [6] | Potency [19] | Potency [7] | Potency [8] | outcome [9]

CC(=O)OCc1ccc2c(c1)OCO2
inactive: Potency [10] | outcome [1] | Potency [12] | Potency [13] | Potency [15] | Potency [5] | Potency [6] | Potency [17] | Potency [19] | Potency [7] | Potency [8] | outcome [9]

CC1=C(/C=C/C(C)=C/C=C/C(C)=C/C=O)C(C)(C)CCC1
inactive: Potency [5] | activation [18] -2.37% | Potency [19]
active: Potency [12] 50.1 µM | Potency [13] 50.1 µM | Potency [17] 29.8 µM
